Anthrax LF inh2 – inhibitors of Bacillus anthracis lethal factor protease | inhibition, % at 10 µM | AID 588501 | 360,000 compounds, 0.12% hits | multiplex microsphere protease cleavage assay, LF; also: plate controls were buffer without enzyme for full effect and enzyme alone for no effect
Target sequence (P15917 whole entry, looked up): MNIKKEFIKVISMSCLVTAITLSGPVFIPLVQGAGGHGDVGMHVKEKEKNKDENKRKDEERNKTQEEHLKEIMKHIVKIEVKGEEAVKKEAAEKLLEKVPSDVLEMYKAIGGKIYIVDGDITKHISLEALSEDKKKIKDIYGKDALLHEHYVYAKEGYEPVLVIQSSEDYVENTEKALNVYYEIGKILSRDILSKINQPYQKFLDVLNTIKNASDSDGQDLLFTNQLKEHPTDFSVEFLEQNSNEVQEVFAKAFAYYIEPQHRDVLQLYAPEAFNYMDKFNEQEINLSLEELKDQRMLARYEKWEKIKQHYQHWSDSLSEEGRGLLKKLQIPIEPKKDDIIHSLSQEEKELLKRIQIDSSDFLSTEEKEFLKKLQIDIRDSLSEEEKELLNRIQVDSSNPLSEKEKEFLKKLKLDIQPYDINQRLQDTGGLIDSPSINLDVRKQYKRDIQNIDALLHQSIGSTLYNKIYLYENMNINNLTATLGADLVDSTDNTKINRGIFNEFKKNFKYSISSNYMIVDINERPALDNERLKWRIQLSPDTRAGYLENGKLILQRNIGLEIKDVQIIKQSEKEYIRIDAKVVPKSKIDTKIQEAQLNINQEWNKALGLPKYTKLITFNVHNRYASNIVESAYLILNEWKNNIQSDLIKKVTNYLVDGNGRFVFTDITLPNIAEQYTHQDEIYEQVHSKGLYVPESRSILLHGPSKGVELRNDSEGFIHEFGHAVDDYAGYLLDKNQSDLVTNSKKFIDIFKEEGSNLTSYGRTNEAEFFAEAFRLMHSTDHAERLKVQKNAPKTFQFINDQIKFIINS
BoNT-A LC inh2 – BoNT A light chain protease inhibition | multiplex microsphere protease substrate cleavage, flow cytometry | inhibition, % at 10 µM | 360,000 compounds, 0.17% hits; also: plate controls were buffer without enzyme for full effect and enzyme alone for no effect
Autofluor counter – counter-screen for toxin protease inhibitors: compound fluorescence; compound autofluorescence counterscreen, microsphere flow cytometry; stronger effect = higher value; fluorescence intensity (no concentration beside the values); 360,000 compounds, 3.1% hits; AID 624483; in the data active = fluorescence intensity above about 16000; inconclusive = no clear call, values can overlap the other calls
PriA SSB inh – blocks PriA binding to SSB C-terminal tail; inhibition, % at 33 µM; AlphaScreen SSBct-PriA binding, biotinylated peptide; 430,000 compounds, 0.6% hits; in the data active = inhibition mostly above about 37%, no sharp cut-off; inactive = mostly below about 20%;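 also: plate controls were negative control peptide for no effect and reference peptide for full effect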
BoNT-F LC inh – blocks Botulinum neurotoxin F light chain protease. Multiplex microsphere protease cleavage assay, flow cytometry. inhibition, % at 10 µM. 360,000 compounds, 0.22% hits; in the data active = inhibition above about 35%, passing the limit was not always enough; inconclusive = no clear call, values can overlap the other calls; also: plate controls were buffer without enzyme for full effect and enzyme alone for no effect
Numbers without * were called inactive; ? = inconclusive; . = no result given. Shown are actives, neighbours in structure and some others; about 3.1% of the full set was active somewhere. Rule as the data show it, unless noted: active = inhibition above about 30%; inconclusive = no clear call, values can overlap the other calls; inactive = below that.

SMILES	Anthrax LF inh2	BoNT-A LC inh2	Autofluor counter	PriA SSB inh	BoNT-F LC inh
COC(=O)CNC(=O)c1cccc(-c2ccc(OC)cc2)c1	-0.4	0.1	2181	-1.6	-3.5
CN(C)S(=O)(=O)c1ccc(C(=O)Nc2nnc(Cc3cccs3)o2)cc1	.	.	.	74.0*	.
COc1cc(OC)c2c(-c3ccccc3)cc(=O)oc2c1C(CC(=O)N1CCOCC1)c1ccc(N(C)C)cc1 (stereo unspecified)	0.3	-0.1	3267	41.8*	-11.6
CCN(CC)Cc1ccc(O)c2ncccc12	.	.	.	139.0*	.
NCCc1nnc(SCC(=O)Nc2cccc(Cl)c2)o1	0.0	-2.2	6506	3.0	-7.7
COCCNC(=O)CSc1nc(CC(=O)NCc2cccs2)cc(=O)[nH]1	.	.	.	-25.0	.
c1ccc(-c2ccccn2)nc1	2.5	-0.7	6075	7.2	-6.2
COc1ccc(F)cc1S(=O)(=O)N1CCC[C@H](Cc2nc(-c3cnccn3)no2)C1	.	.	.	1.0	.
Oc1ccc(-c2ccc(O)c3ncccc23)c2cccnc12	.	.	.	51.0	.
Cc1ccc(Cc2nnc(NC(=O)c3ccc(S(=O)(=O)N(C)C4CC4)cc3)o2)cc1C	.	.	.	11.0	.
Cc1ccc(C(=O)Nc2nc(-c3ccccn3)cs2)cc1S(=O)(=O)N1CCOCC1	-1.6	0.1	3895	43.0*	-3.1
COc1cc(CNCCc2c[nH]c3ccccc23)cc(OC)c1OC	-1.7	-0.5	3652	.	-10.4
Cc1cc(NC(=O)CSc2nc3cc(Cl)ccc3s2)no1	-0.9	-0.6	3414	-5.0	-3.7
Cc1ccc(C)c(-c2nn(-c3ccccc3)cc2/C=C(/C#N)c2nc3ccccc3c(=O)[nH]2)c1	.	.	.	-5.0	.
Cn1nc(-c2ccccc2NC(=O)c2cncc(Br)c2)ccc1=O	.	.	.	-5.0	.
CN(C)/C=C/C(=O)c1cccc(Cl)c1	-3.5	-1.3	16675*	4.6	-4.8
O=C(Nc1ccc(-c2nc3ccccc3o2)cc1)c1ccc2c(c1)OCO2	-1.9	0.0	16511*	-6.6	-0.3
Cc1ccccc1-c1nc(C#N)c(N2CCOCC2)o1	.	.	.	70.2*	.
O=C(Cc1csc(SCC(=O)c2ccc(F)cc2)n1)Nc1nc2ccccc2s1	.	.	.	6.0	.
COC(=O)/C=C1\NC(=Nc2nc(C)cc(C)n2)N(c2ccc(C)c(C)c2)C1=O	.	.	.	6.1	.
Cc1cccc(OCc2nnc(N)s2)c1	-4.2	?	24413*	-3.9	-2.6
O=C(N/N=C\c1ccc(-c2cccc([N+](=O)[O-])c2)o1)c1ccncc1	.	.	.	9.0	.
CCOC(=O)c1sc(NC(=O)c2ccc(S(=O)(=O)N3CCN(C(=O)OCC)CC3)cc2)cc1C	.	.	.	-11.0	.
c1ccc(C2Nc3ccccc3-c3nc4ccccc4n32)nc1 (stereo unspecified)	-1.9	-1.2	3576	61.1*	11.5
COC(=O)c1sccc1NC(=O)c1c(C)noc1C	-0.6	-0.2	23485*	-13.6	-0.4
SMILES	Anthrax LF inh2	BoNT-A LC inh2	Autofluor counter	PriA SSB inh	BoNT-F LC inh
CCOc1ccc(-c2nc(C#N)c(N3CCCC3)o2)cc1	.	.	.	20.6	.
Cc1cc(NC(=O)c2c(F)cccc2F)n(-c2nc3c(cnn3-c3cccc(C)c3C)c(=O)[nH]2)n1	.	.	.	52.0*	.
CCN(CC)S(=O)(=O)c1ccc(NC(=O)COC(=O)CN2C(=O)c3ccccc3C2=O)cc1	2.7	2.2	22134*	-5.0	1.7
CCOc1ccc(/C(O)=C2/C(=O)C(=O)N(CCOCCO)C2c2ccccn2)cc1 (stereo unspecified)	-8.5	-1.5	22618*	.	-2.6
Cc1ccc(C)c(NC(=O)CSc2n[nH]c(-c3ccccn3)n2)c1	-4.5	-3.8	3563	79.9*	-1.8
COc1cc(CNCCc2c[nH]c3ccccc23)ccc1OCc1ccccc1F	-2.5	-1.8	11746	38.5*	-11.5
O=C(Cc1noc2ccccc12)N1CCC(n2c(=O)[nH]c3ccccc3c2=O)CC1	.	.	.	-18.0	.
c1coc(-c2nc3nc4ccccc4nc3n2CC2CCCO2)c1 (stereo unspecified)	4.0	3.4	22833*	9.1	1.3
O=C(NCc1ccc2c(c1)OCO2)c1ccc2c(c1)OCO2	-1.5	-0.7	4997	-3.6	-1.3
O=C(NCCc1ccncc1)c1ccccc1F	1.0	2.8	21712*	-4.9	4.1
CC(C)(C)c1cnnn1-c1ccc(NC(=O)c2ccc(Br)o2)cc1	-0.9	-2.9	20983*	-4.2	-5.1
CC12CCC3C(CCC4CCCCC43C)C1CC/C2=N/N=C\c1ccccc1C(F)(F)F (stereo unspecified)	.	.	.	-21.0	.
CCOC(=O)N1CCN(C(=O)CN(C2CCCCC2)S(=O)(=O)c2ccc(Cl)cc2)CC1	-0.7	1.3	22589*	5.1	1.2
NC(=O)N/N=C1/CCCC1c1ccccn1 (stereo unspecified)	.	.	.	67.0*	.
Cc1ccc(COc2ccsc2-c2n[nH]c(=S)n2C)cc1	-2.3	2.0	22046*	9.5	2.9
Cc1cccc2sc(NC(=O)COc3ccccc3)nc12	.	.	.	3.0	.
COc1ccc(/C=C2\SC(=O)N(CC(=O)NCCC(C)C)C2=O)cc1OC	-1.8	3.6	3482	-0.8	43.0*
CCN1C/C(=C/c2ccc(N3CCOCC3)cc2)C(=O)/C(=C/c2ccc(N3CCOCC3)cc2)C1	21.9	37.3*	4303	2.8	-7.8
CCOc1ccc2nc(N(CCCN(C)C)C(=O)c3ccc(S(=O)(=O)N4CCCC4)cc3)sc2c1	-3.0	-2.7	4805	14.0	-10.5
CCOc1ccc(-c2csc(SCc3ccc(C(=O)NCc4ccccn4)o3)n2)cc1	.	.	.	14.0*	.
NS(=O)(=O)c1ccc(CCNC(=O)c2ccccc2F)cc1	-1.1	-1.5	16685*	-1.8	-5.5
CN(C)C=Nc1c(Br)cc(Br)c2nonc12	6.4	70.7*	10842	-19.1	?
CC1CC(C)CN(c2oc(-c3ccccc3F)nc2C#N)C1 (stereo unspecified)	1.4	-0.3	3809	49.8*	11.2
COc1ccc(Cl)cc1NC(=O)CCCn1nc(-c2ccco2)ccc1=O	.	.	.	-2.0	.
CCOC(=O)c1cnn(-c2ccccc2)c1NC(=O)c1cccs1	2.7	0.1	7163	-14.4	-1.9
SMILES	Anthrax LF inh2	BoNT-A LC inh2	Autofluor counter	PriA SSB inh	BoNT-F LC inh
Cc1ccc(OCC(=O)Nc2cccc(-c3nnc(-c4ccccc4)o3)c2)c(C)c1	-3.4	?	21189*	-14.4	2.7
CCn1c(=O)cc(OCC(=O)NCC2CCCO2)c2ccccc21 (stereo unspecified)	-10.1	0.0	4236	-1.7	7.0
COC(=O)c1ccccc1NC(=O)C1CCC(=O)N1S(=O)(=O)c1ccc(C)cc1 (stereo unspecified)	0.5	?	16363*	-12.0	1.4
CSc1ncc(Cl)c(C(=O)Nc2ccc(Br)cc2)n1	.	.	.	-18.0	.
CCC(CC)C(=O)NCCN1CCN(C(=O)OC)CC1	.	.	.	-11.0	.
COCCn1c(N2CCN(c3ccc(OC)cc3)CC2)nc2c1c(=O)n(C)c(=O)n2C	-14.2	6.0	17764*	-5.0	6.4
CCCCn1c(O)c(C(C)=NCc2ccc(F)cc2)c(=O)[nH]c1=O	-0.8	-1.1	23819*	-14.0	-4.1
CCOC(=O)CSc1nc(-c2ccccc2)nc2ccc(F)cc12	?	?	?	-8.3	-14.6
Cn1nc(C(F)(F)F)c(/C=N/OC(=O)c2ccccc2Cl)c1SCc1ccc(Cl)cc1	-3.5	0.8	23366*	.	-3.6
COc1ccc(NC(=O)NC2CCCCCCC2)c(OC)c1	-2.8	0.2	?	9.8	-1.9
CC1(C)CC(=O)C=C(Nc2cc(-c3ccccc3)[nH]n2)C1	-1.4	3.5	21249*	-11.3	6.2
CN(C)S(=O)(=O)c1cccc(C(=O)NC2CCCc3ccccc32)c1 (stereo unspecified)	1.5	-0.6	4650	-10.2	-23.4
